# PubChem BioAssay (NCATS)
# Results filed as inconclusive are left out. Entries that show only a call come without a potency. A number with no mark means an inactive call. Activity calls are given as the source filed them. Calls follow the shape of the dose curve; as a rule, active = well fitted curve in the direction sought with a large enough effect; inconclusive = small, poorly fitted or top-dose-only effect, or another doubt; inactive = no such curve, though single readings can be large; an effect the other way counts as inactive or inconclusive.
# Assays:
# MKL-1 = test: qHTS assay to identify novel small-molecules to repurpose for Merkel cell carcinoma treatment (AID 1296009); conditions: MCC and control cell lines, CellTiter-Glo viability, 72 h; series mostly up to 46 µM; also: nearly all actives have a fitted effect of over 60% in size; also: potency is read from the fitted curve at half-maximal effect
# How it was run: (§1)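 Cell viability measured by CellTiter-Glo following 72 hr compound treatment at 37 degree celsius, with NPC and MIPE libraries tested in 8- and 11-point concentration series.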
# MKL-2 = test: as above; conditions: MCC and control cell lines, CellTiter-Glo viability, 72 h; series mostly up to 46 µM
# How it was run: as §1
# NIH3T3 = test: as above; conditions: MCC and control cell lines, CellTiter-Glo viability, 72 h; at 44.8 µM (top of the series) unless noted
# How it was run: as §1
# UISO = test: as above; conditions: MCC and control cell lines, CellTiter-Glo viability, 72 h; series mostly up to 46 µM
# How it was run: as §1
# WaGa = test: as above; conditions: MCC and control cell lines, CellTiter-Glo viability, 72 h; series mostly up to 46 µM
# How it was run: as §1
# C33A = test: Primary qHTS to identify gynecologic anti-cancer compounds using libraries of approved drugs and bioactive compounds (AID 1345084); conditions: Gynecologic cancer cell panel viability, ATPlite luminescence, 48 h; series mostly up to 57.5 µM; also: nearly all actives have a fitted effect of over 55% in size
# How it was run: (§2)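 Cell viability after 48 h drug treatment, ATPlite luminescence readout; five doses.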
# CAOV3 = test: as above; conditions: Gynecologic cancer cell panel viability, ATPlite luminescence, 48 h; series mostly up to 57.5 µM
# How it was run: as §2
# CASKI = test: as above; conditions: Gynecologic cancer cell panel viability, ATPlite luminescence, 48 h; series mostly up to 57.5 µM
# How it was run: as §2
# Es-2 = test: as above; conditions: Gynecologic cancer cell panel viability, ATPlite luminescence, 48 h; series mostly up to 57.5 µM
# How it was run: as §2
# HeLa = test: as above; conditions: Gynecologic cancer cell panel viability, ATPlite luminescence, 48 h; series mostly up to 57.5 µM
# How it was run: as §2
# Hek293T = test: as above; conditions: Gynecologic cancer cell panel viability, ATPlite luminescence, 48 h, control line for the selectivity index; series mostly up to 57.5 µM
# How it was run: as §2
# JEG-3 = test: as above; conditions: Gynecologic cancer cell panel viability, ATPlite luminescence, 48 h; series mostly up to 57.5 µM
# How it was run: as §2
# OV90 = test: as above; conditions: Gynecologic cancer cell panel viability, ATPlite luminescence, 48 h; series mostly up to 57.5 µM
# How it was run: as §2
# PA-1 = test: as above; conditions: Gynecologic cancer cell panel viability, ATPlite luminescence, 48 h; series mostly up to 57.5 µM
# How it was run: as §2
# SKOV3 = test: as above; conditions: Gynecologic cancer cell panel viability, ATPlite luminescence, 48 h; series mostly up to 57.5 µM
# How it was run: as §2
# Tov-21-G = test: as above; conditions: Gynecologic cancer cell panel viability, ATPlite luminescence, 48 h; series mostly up to 57.5 µM
# How it was run: as §2
# Tov112D = test: as above; conditions: Gynecologic cancer cell panel viability, ATPlite luminescence, 48 h; series mostly up to 57.5 µM
# How it was run: as §2
# [1] = Drug repurposing screens with cells derived from glioblastoma tumor samples (AID 1345199); conditions: GBM patient neurospheres viability, ATP luminescence, 48 h; also: nearly all actives have a fitted effect of over 40% in size
# How it was run: (§3)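 Primary testing used CD133+ neurospheres from four GBM patients, seven concentrations, 48 h exposure and ATP-based viability; confirmation added three slower-growing patient lines.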
# astro = test: as above; conditions: viability, ATP luminescence, 48 h; series mostly up to 45.9 µM
# How it was run: as §3
# [2] = at 45.9 µM (top of the series), tumour line B
# [3] = at 45.9 µM (top of the series), tumour line D
# [4] = at 46 µM (top of the series), tumour line A
# [5] = at 46.1 µM (top of the series), tumour line C
smiles,measurement,setting,value
C[N+](C)(C)CCCCCC[N+](C)(C)C,Potency,MKL-1,inactive
same,Potency,MKL-2,inactive
same,outcome,NIH3T3,inactive
same,Potency,UISO,inactive
same,Potency,WaGa,inactive
same,Potency,C33A,inactive
same,Potency,CAOV3,inactive
same,Potency,CASKI,inactive
same,Potency,Es-2,inactive
same,Potency,HeLa,inactive
same,Potency,Hek293T,inactive
same,Potency,JEG-3,inactive
same,Potency,OV90,inactive
same,Potency,PA-1,inactive
same,Potency,SKOV3,inactive
same,Potency,Tov-21-G,inactive
same,Potency,Tov112D,inactive
same,"activity, negative = cell killing",[1]; [2],-9.48%
same,"activity, negative = cell killing",[1]; [3],-17.5%
same,"activity, negative = cell killing",[1]; [4],-4.52%
same,"activity, negative = cell killing",[1]; [5],8.25%
same,Potency,astro,inactive
CCC(CC)[C@H](NC(C)=O)[C@@H]1[C@H](O)[C@@H](C(=O)O)C[C@@H]1N=C(N)N,Potency,MKL-1,inactive
same,Potency,MKL-2,inactive
same,outcome,NIH3T3,inactive
same,Potency,UISO,inactive
same,Potency,WaGa,inactive
O=c1cc(-c2cccc3c2Sc2ccccc2S3)oc(N2CCOCC2)c1,Potency,MKL-1,inactive
same,Potency,MKL-2,inactive
same,outcome,NIH3T3,inactive
same,Potency,UISO,inactive
same,Potency,WaGa,inactive
Cc1c(O)cccc1C(=O)N[C@@H](CSc1ccccc1)[C@H](O)CN1C[C@H]2CCCC[C@@H]2C[C@@H]1C(=O)NC(C)(C)C,Potency,MKL-1,inactive
same,Potency,MKL-2,inactive
CCOC1OC(=O)C[C@H]1NC(=O)[C@@H]1CCCN1C(=O)[C@@H](NC(=O)c1ccc(N)c(Cl)c1)C(C)(C)C (some centres not stated),Potency,MKL-1,inactive
same,Potency,MKL-2,inactive
same,outcome,NIH3T3,inactive
same,Potency,UISO,inactive
NC(N)=Nc1nc(CSCC/C(N)=N/S(N)(=O)=O)cs1,Potency,MKL-1,inactive
same,Potency,MKL-2,inactive
same,outcome,NIH3T3,inactive
same,Potency,UISO,inactive
same,Potency,WaGa,inactive
same,Potency,C33A,inactive
same,Potency,CASKI,inactive
same,Potency,Es-2,inactive
same,Potency,HeLa,inactive
same,Potency,Hek293T,inactive
same,Potency,JEG-3,inactive
same,Potency,OV90,inactive
same,Potency,PA-1,inactive
same,Potency,SKOV3,inactive
same,Potency,Tov-21-G,inactive
same,Potency,Tov112D,inactive
same,"activity, negative = cell killing",[1]; [2],-1.53%
same,"activity, negative = cell killing",[1]; [3],-7.06%
same,"activity, negative = cell killing",[1]; [4],-13.8%
same,"activity, negative = cell killing",[1]; [5],-8.17%
same,Potency,astro,inactive
O=C(OCC#CCSc1nnc(-c2cccc3ccccc23)o1)c1cc2ccccc2s1,Potency,MKL-1,inactive
same,Potency,MKL-2,inactive
same,outcome,NIH3T3,inactive
same,Potency,UISO,inactive
same,Potency,WaGa,inactive
CC#CCn1c(N2CCC[C@@H](N)C2)nc2c1c(=O)n(Cc1nc(C)c3ccccc3n1)c(=O)n2C,Potency,MKL-1,inactive
same,Potency,MKL-2,inactive
same,outcome,NIH3T3,inactive
same,Potency,UISO,inactive
same,Potency,WaGa,inactive
CCN(CC)CCNC(=O)c1ccc(N)cc1,Potency,MKL-1,inactive
same,Potency,MKL-2,inactive
same,outcome,NIH3T3,inactive
same,Potency,UISO,inactive
same,Potency,WaGa,inactive
same,Potency,C33A,inactive
same,Potency,CAOV3,inactive
same,Potency,CASKI,inactive
same,Potency,Es-2,inactive
same,Potency,HeLa,inactive
same,Potency,Hek293T,inactive
same,Potency,JEG-3,inactive
same,Potency,OV90,inactive
same,Potency,PA-1,inactive
same,Potency,SKOV3,inactive
same,Potency,Tov-21-G,inactive
same,Potency,Tov112D,inactive
same,"activity, negative = cell killing",[1]; [2],-3.23%
same,"activity, negative = cell killing",[1]; [5],15.6%
same,Potency,astro,inactive
NC1=N[C@@]2(c3cc(NC(=O)c4ccc(F)cn4)ccc3F)COC[C@@H]2CS1,Potency,MKL-1,10.5 µM (active)
same,Potency,MKL-2,inactive
C[C@H](NC(=O)c1sccc1OCc1ccc(Cl)cc1)c1ccccc1,Potency,MKL-1,inactive
